Reference: PubChem BioAssay
Unmarked numbers belong to inactive results. Activity calls are given as the source filed them.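 The calls were made as follows, unless noted: active = mean inhibition over 43.08%, the solvent-only control mean plus 3 SD; inactive = the rest.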

How the values were obtained:
[1] = molecular target: Nuclear receptor coactivator 3 (Homo sapiens) (UniProt Q9Y6Q9); experiment: SRC3 coactivator transcriptional activity inhibitors, confirmation, cell-based, luminescence, quadruplicate (AID 588792); settings: HEK293 GAL4-SRC3 luciferase reporter, at 3.6 µM, active compounds read high;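 also: 0% = DMSO treated cells and 100% = gossypol at 36 µM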
[2] = test system: transactivating tegument protein VP16 (Human herpesvirus 1), Gal4-VP16 luciferase reporter; experiment: VP16 transactivation inhibitors, counter-screen for SRC3 inhibitor project, cell-based, luminescence, high throughput (AID 588794; in the data active = inhibition above about 30%); settings: mammalian cells, VP16-driven luciferase reporter luminescence; at 3.6 µM; active compounds read high

Nuclear receptor coactivator 3 (Homo sapiens), sequence (Q9Y6Q9 whole entry, looked up, the tested form may be a part): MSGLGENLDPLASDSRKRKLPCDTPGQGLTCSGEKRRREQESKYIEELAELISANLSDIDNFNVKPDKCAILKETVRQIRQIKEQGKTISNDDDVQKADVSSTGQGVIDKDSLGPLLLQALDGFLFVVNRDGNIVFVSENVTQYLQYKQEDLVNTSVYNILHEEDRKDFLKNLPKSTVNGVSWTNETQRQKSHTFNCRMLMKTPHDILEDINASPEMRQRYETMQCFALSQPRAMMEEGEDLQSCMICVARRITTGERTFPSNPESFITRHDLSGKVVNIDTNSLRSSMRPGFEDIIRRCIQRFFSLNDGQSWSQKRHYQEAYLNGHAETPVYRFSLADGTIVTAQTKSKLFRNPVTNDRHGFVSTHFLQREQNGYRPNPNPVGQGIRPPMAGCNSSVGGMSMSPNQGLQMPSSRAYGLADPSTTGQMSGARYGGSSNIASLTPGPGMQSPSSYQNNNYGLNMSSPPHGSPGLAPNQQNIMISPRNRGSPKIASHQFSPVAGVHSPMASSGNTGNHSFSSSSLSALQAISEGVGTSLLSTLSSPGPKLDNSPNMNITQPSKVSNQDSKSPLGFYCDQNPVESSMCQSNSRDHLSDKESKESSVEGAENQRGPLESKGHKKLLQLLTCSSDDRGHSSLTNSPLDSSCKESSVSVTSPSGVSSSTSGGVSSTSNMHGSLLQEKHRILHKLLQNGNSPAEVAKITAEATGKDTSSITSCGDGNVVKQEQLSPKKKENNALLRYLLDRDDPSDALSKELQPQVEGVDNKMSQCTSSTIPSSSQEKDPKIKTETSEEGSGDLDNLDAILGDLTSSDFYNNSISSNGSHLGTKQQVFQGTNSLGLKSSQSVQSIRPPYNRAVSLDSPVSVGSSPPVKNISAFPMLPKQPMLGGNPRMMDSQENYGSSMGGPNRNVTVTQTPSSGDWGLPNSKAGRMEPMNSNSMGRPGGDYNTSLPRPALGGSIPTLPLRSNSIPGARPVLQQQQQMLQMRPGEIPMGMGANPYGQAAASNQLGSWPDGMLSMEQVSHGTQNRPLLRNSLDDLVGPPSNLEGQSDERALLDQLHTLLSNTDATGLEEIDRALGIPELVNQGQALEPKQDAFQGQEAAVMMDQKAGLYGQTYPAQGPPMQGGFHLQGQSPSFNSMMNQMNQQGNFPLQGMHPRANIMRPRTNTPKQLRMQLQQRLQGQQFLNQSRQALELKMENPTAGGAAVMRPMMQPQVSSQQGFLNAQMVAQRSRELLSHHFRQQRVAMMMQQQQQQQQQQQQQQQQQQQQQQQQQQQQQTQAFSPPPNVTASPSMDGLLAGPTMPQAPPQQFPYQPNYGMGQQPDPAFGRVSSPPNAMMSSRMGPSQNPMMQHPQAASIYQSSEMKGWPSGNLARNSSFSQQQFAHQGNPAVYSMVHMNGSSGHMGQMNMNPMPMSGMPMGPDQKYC

COc1ccc(Nc2nc(-c3ccccc3)nc3ccccc23)cc1S(=O)(=O)N1CCOCC1
inhibition [1]: 7.91%
inhibition [2]: 1.3%

O=C(CCc1ccncc1)NC1CCCc2c1cnn2-c1ccc(F)cc1F (stereo unspecified)
inhibition [1]: 0.71%
inhibition [2]: 18.6%

O=C(CN1CC(c2ccccc2)CC1=O)N/N=C/c1cc(Br)ccc1O (stereo unspecified)
inhibition [1]: 15.1%
inhibition [2]: 10.9%

CCOC(=O)C1CCCN(c2c(NCCCN(C)c3ccccc3)c(=O)c2=O)C1 (stereo unspecified)
inhibition [1]: -9.14%
inhibition [2]: -3.6%

Fc1ccc(-c2noc(C3CCN(Cc4cccnc4)CC3)n2)cc1
inhibition [1]: -4.45%
inhibition [2]: 6.14%

COc1ccc(Oc2ccc(/C=C/C(=O)c3ccc(O)cc3)cc2[N+](=O)[O-])cc1
inhibition [1]: -5.49%
inhibition [2]: -5.56%

COc1ccc(C)cc1NC(=O)CN1C(=O)CSc2ccc(S(=O)(=O)N3CCCC3)cc21
inhibition [1]: 4.25%
inhibition [2]: 3.04%

COc1ccccc1N(CC(=O)N/N=C/c1c(O)ccc2ccccc12)S(C)(=O)=O
inhibition [1]: 34.2%
inhibition [2]: 41.2% (active)

CCN(CC(=O)Nc1ccccc1C(F)(F)F)C(=O)c1ccc(N2C(=O)CCC2=O)cc1
inhibition [1]: -1.4%
inhibition [2]: 2.68%

Cc1cccc(Oc2sc(C(=O)c3ccccc3)c(N)c2C#N)c1
inhibition [1]: 34.8%
inhibition [2]: 5.81%

COc1ccc2c(c1)N(C)/C(=C/c1cccc[n+]1C)S2
inhibition [1]: -6.44%
inhibition [2]: 37.5% (active)

O=C1N=C(N2CCN(c3ccccc3)CC2)S/C1=C\c1cn[nH]c1-c1ccccc1
inhibition [1]: 8.51%
inhibition [2]: 2.8%

COc1ccc(C)cc1NC(=O)c1nnn(Cc2cccc(F)c2)c1N
inhibition [1]: 22.3%
inhibition [2]: 26.1%

CCn1nc(C(=O)OCC(=O)c2ccc3c(c2)OCCO3)c2ccccc2c1=O
inhibition [1]: -13.9%
inhibition [2]: -5.51%

Cc1ccc(S(=O)(=O)NCc2ccc(C(=O)N3CCN(c4ccc([N+](=O)[O-])cc4)CC3)cc2)cc1
inhibition [1]: 17%
inhibition [2]: 36.9% (active)

CC1=[N+]([O-])C(C)(C)CC(C)(C)c2ccccc21
inhibition [1]: 3.29%
inhibition [2]: 6.25%

FC(F)(F)c1cccc(Nc2cc(-c3ccccc3)nc3ncnn23)c1
inhibition [1]: -2.25%
inhibition [2]: -0.93%

CCCCc1c(O)nc(SCC(=O)NCC2CCCO2)[nH]c1=O (stereo unspecified)
inhibition [1]: -3.37%
inhibition [2]: 6.46%
